By inhibition is commonly meant the relative decrease from the control value, in per cent.

Molecules are shown by their SMILES.

Experiment [1] addresses RAF proto-oncogene serine/threonine-protein kinase (Homo sapiens) (UniProt P04049). As to conditions: at 1 µM.
Experiment [2] addresses T1, Interleukin-1 receptor-associated kinase 4 (Homo sapiens) (UniProt Q9NWZ3).
T1 sequence (whole entry): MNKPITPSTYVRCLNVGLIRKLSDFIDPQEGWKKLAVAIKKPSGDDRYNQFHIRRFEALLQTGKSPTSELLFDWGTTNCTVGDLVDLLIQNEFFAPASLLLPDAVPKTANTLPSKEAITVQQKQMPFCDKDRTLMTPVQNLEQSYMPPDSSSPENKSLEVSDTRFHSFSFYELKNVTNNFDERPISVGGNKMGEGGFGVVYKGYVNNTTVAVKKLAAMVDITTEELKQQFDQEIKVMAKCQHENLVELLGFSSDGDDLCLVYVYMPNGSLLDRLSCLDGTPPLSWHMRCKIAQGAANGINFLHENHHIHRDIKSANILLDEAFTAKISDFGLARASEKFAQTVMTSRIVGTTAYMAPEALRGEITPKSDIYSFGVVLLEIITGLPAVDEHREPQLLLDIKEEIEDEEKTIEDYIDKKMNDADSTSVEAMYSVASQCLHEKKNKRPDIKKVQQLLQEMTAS
The note with it: at 0.1 µM.

Experiment [3] has as its target T1, Interleukin-1 receptor-associated kinase 4 (Homo sapiens). As to conditions: at 1 µM.
For experiment [4], the target named is Leucine-rich repeat serine/threonine-protein kinase 2 (Homo sapiens) (UniProt Q5S007). The note with it: at 0.1 µM.
For experiment [5] the target is unchanged. The note with it: at 1 µM.
Experiment [6] concerns Leucine-rich repeat serine/threonine-protein kinase 2 (Homo sapiens), Q5S007 [G2019S]. The note with it: at 0.1 µM.
Experiment [7] shares this test system. The note with it: at 1 µM.

Sequence of Leucine-rich repeat serine/threonine-protein kinase 2 (Homo sapiens) (Q5S007 whole entry): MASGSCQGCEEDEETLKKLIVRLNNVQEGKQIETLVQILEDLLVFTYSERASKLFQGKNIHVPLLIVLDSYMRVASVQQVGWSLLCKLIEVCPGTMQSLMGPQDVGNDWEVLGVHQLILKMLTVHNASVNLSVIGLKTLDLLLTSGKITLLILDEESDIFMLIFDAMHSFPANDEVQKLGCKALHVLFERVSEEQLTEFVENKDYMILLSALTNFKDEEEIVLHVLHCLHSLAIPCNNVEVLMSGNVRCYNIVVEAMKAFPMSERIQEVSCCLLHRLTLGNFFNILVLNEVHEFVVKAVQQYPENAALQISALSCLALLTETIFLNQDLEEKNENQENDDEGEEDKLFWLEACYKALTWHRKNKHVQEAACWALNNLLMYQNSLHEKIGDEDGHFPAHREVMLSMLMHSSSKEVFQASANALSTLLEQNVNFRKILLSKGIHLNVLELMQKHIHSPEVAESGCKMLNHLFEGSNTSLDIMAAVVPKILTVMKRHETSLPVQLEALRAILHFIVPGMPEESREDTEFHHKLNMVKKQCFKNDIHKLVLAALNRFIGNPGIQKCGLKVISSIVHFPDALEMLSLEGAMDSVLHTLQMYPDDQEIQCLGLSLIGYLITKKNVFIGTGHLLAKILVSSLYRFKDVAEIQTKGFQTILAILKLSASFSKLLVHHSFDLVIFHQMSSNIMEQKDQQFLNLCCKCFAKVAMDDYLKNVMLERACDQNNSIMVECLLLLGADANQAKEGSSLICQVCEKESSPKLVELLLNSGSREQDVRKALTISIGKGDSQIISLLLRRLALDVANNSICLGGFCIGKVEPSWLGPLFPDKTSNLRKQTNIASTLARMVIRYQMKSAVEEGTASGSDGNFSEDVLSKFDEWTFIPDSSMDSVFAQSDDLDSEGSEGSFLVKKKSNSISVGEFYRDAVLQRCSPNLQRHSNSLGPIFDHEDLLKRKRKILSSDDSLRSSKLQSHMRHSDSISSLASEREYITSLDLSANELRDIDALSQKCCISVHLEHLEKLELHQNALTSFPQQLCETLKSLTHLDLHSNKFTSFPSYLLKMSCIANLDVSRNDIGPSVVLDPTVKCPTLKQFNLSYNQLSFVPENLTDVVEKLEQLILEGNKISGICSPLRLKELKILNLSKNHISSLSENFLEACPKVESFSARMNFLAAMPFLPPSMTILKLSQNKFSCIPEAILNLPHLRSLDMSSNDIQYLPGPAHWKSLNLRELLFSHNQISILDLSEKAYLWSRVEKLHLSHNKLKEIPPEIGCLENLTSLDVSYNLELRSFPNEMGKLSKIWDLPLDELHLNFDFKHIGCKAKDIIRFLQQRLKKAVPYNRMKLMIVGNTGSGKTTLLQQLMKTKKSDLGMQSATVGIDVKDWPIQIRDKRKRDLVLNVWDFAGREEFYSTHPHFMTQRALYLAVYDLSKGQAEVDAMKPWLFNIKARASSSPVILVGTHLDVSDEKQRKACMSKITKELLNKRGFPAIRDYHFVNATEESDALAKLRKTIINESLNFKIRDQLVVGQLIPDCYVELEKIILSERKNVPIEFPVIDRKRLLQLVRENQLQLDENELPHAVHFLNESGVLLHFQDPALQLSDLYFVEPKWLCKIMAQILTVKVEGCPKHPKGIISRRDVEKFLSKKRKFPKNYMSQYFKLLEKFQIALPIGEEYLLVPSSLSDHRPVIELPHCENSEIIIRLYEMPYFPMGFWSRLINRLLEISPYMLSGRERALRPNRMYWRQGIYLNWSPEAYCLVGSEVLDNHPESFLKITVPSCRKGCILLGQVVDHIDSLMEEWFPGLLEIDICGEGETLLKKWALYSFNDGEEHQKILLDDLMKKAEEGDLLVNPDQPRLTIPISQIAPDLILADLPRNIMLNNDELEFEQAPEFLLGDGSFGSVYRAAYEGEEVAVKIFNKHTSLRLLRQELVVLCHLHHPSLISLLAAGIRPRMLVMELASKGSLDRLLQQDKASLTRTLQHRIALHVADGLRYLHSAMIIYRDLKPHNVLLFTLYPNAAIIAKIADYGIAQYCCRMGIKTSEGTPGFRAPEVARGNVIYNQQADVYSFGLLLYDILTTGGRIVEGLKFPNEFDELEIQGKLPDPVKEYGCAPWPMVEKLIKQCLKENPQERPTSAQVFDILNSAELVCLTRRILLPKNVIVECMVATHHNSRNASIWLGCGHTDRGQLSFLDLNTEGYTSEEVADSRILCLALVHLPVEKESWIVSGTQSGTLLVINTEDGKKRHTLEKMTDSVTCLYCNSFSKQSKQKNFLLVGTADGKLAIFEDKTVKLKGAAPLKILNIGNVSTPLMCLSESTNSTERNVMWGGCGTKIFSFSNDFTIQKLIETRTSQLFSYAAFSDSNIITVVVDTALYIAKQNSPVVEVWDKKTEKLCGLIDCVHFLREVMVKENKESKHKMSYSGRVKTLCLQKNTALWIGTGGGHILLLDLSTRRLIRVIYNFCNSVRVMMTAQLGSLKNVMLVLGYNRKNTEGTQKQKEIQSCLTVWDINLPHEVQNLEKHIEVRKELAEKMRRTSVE
Sequence of RAF proto-oncogene serine/threonine-protein kinase (Homo sapiens) (P04049 whole entry): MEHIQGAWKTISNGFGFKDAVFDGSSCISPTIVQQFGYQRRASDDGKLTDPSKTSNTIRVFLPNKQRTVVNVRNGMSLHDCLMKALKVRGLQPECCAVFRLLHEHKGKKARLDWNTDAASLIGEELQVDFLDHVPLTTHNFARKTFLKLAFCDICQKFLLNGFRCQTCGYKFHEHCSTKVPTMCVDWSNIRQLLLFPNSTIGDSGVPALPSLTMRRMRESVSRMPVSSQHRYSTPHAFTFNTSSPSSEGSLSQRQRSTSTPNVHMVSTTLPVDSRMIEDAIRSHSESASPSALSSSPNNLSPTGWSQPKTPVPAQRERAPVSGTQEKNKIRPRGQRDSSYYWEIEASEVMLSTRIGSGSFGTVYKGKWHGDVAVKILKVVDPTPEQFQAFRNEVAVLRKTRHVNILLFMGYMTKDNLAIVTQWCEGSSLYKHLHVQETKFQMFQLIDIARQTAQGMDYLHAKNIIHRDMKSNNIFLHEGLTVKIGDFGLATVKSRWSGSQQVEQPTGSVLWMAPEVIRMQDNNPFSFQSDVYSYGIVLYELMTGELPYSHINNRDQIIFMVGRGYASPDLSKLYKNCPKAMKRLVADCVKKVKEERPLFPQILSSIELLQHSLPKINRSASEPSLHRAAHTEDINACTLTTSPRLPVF
Sequence of Leucine-rich repeat serine/threonine-protein kinase 2 (Homo sapiens), Q5S007 [G2019S] (Q5S007 whole entry G2019S): as the sequence (Q5S007 whole entry) above, with G2019S counted along it

As for `C[C@@H](Oc1cc(-n2cnc3ccc(OCC4CCN(C)CC4)cc32)sc1C(N)=O)c1ccccc1C(F)(F)F`, the inhibition amounted to 1.99% in experiment [1]; 0.42% in experiment [2]; 9.77% in experiment [3]; 6.53% in experiment [4]; 26.4% in experiment [5]; 7.39% in experiment [6]. In addition, in experiment [7], the inhibition is 31%.
As to `C[C@@H](Oc1cc(-n2cnc3ccc(OC[C@@H](O)CO)cc32)sc1C(N)=O)c1ccccc1Cl`, the inhibition was 5.77% in experiment [1]; 1.29% in experiment [2]; -0.05% in experiment [3]; 3.25% in experiment [4]; 17.3% in experiment [5]; 5.39% in experiment [6]. Also, in experiment [7], the inhibition turned out to be 28.7%.
`CN1CCN(C(=O)c2ccc(NC(=O)Nc3ccc(N(C)c4ccnc(Nc5ccc(CS(C)(=O)=O)cc5)n4)cc3)cc2)CC1`: the inhibition in experiment [1] was -0.88%; in experiment [2], 0.32%; in experiment [3] it was 0.52%; in experiment [4] it was 13.7%; in experiment [5], 21.2%; in experiment [6], 15.2%. Further, the inhibition in experiment [7] is 50.9%.
As to `Cc1cc(-c2ccccn2)cc(C)c1/C=C/c1cncc(-c2nn[nH]n2)c1`, the inhibition in experiment [1] is 0.84%; in experiment [2] it was 1.97%; in experiment [3] it was 2.42%; in experiment [4], 1.5%; in experiment [5] it was 10.7%; in experiment [6], 3.32%. For the same compound, the inhibition in experiment [7] turned out to be 8.55%.
Consider `NC(=O)c1sc(-n2cnc3ccccc32)cc1OCc1ccccc1Br`, for which the inhibition in experiment [1] was -0.55%; in experiment [2], 1.39%; in experiment [3], 2.57%; in experiment [4] it was 1.66%; in experiment [5] it was 10.8%; in experiment [6], 4.94%. For the same compound, the inhibition in experiment [7] turned out to be 19.3%.
In the case of `COC(=O)Nc1nc2cc(Oc3ccc(NC(=O)Nc4cccc(Br)c4)cc3)ccc2[nH]1`, the inhibition worked out at 44.2% in experiment [1]; 1.75% in experiment [2]; 1.23% in experiment [3]; 8.94% in experiment [4]; 13.4% in experiment [5]; 4.67% in experiment [6]. Besides, in experiment [7], the inhibition turned out to be 10.5%.
Consider `CS(=O)(=O)CCNCc1nc(-c2ccc3ncnc(Nc4ccc(OCc5cccc(C(F)(F)F)c5)cc4)c3c2)cs1`, for which the inhibition in experiment [1] is -1.38%; in experiment [2], 0.78%; in experiment [3], 1.16%; in experiment [4], 1.09%; in experiment [5], 6.41%; in experiment [6], 3.12%. For the same compound, in experiment [7], the inhibition came to 5.01%.
In the case of `O=C1Nc2ccccc2/C1=C/Nc1ccc2[nH]c(=O)[nH]c2c1`, the inhibition in experiment [1] was -0.47%; in experiment [2] it was 2.93%; in experiment [3], 2.88%; in experiment [4] it was 3.06%; in experiment [5], 14.1%; in experiment [6] it was 6.22%. In experiment [7], the inhibition came out at 35%.
As for `COc1cc2ncn(-c3cc(OCc4ccccc4S(C)(=O)=O)c(C#N)s3)c2cc1OC`, the inhibition was 2.83% in experiment [1]; -0.58% in experiment [2]; 10.8% in experiment [3]; 25.5% in experiment [4]; 83.7% in experiment [5]; 60.4% in experiment [6]. Moreover, the inhibition in experiment [7] is 61.8%.
Turning to `N#Cc1cccc(Nc2nccc(-c3cnn4ncccc34)n2)c1`, the inhibition came out at 0.47% in experiment [1]; 4.11% in experiment [2]; 15.1% in experiment [3]; 4.57% in experiment [4]; 19.8% in experiment [5]; 7.72% in experiment [6]. The inhibition in experiment [7] is 40.4%.
`Nc1ccc(C#Cc2cncnc2Nc2ccc(OCc3cccc(F)c3)c(Cl)c2)cc1`: the inhibition in experiment [1] is -1.01%; in experiment [2], 0.78%; in experiment [3], 1.25%; in experiment [4] it was 2.69%; in experiment [5] it was 2.94%; in experiment [6] it was 3.21%. In addition, the inhibition in experiment [7] came to 3.62%.
For the compound `Cc1ccc(NC(=O)CC2CC2)cc1-c1ccc(C(=O)NCC2CC2)cc1`, the inhibition in experiment [1] is 2.03%; in experiment [2] it was -2.97%; in experiment [3] it was 2.2%; in experiment [4] it was 2.09%; in experiment [5], 7.62%; in experiment [6], 3.23%. Also, in experiment [7], the inhibition turned out to be 6.82%.
Take `CS(=O)(=O)Nc1cccc(-c2ccc3c(NC(=O)C4CC4)n[nH]c3c2)c1`: the inhibition was determined as 16.5% in experiment [1]; 4.95% in experiment [2]; 0.25% in experiment [3]; 1.1% in experiment [4]; 5.23% in experiment [5]; 2.67% in experiment [6]. Also, the inhibition in experiment [7] came to 5.19%.
With `CN(C)CCCn1c(-c2nonc2N)nc2cnccc21`, the inhibition was 1.81% in experiment [1]; 4.22% in experiment [2]; 1.99% in experiment [3]; 3.63% in experiment [4]; 2.14% in experiment [5]; 2.04% in experiment [6]. In addition, the inhibition in experiment [7] came to 2.51%.
Regarding `Oc1cccc(-c2nc(-c3ccccc3)[nH]c2-c2ccncc2)c1`, the inhibition is 12.2% in experiment [1]; -4.12% in experiment [2]; 2.23% in experiment [3]; 4.13% in experiment [4]; 8.56% in experiment [5]; 4.27% in experiment [6]. Besides, in experiment [7], the inhibition amounted to 8.9%.
On to `NS(=O)(=O)c1ccc(Nc2cc(-c3cccc(O)c3)n[nH]2)cc1`, for which the inhibition was -1.78% in experiment [1]; 0.88% in experiment [2]; 2.85% in experiment [3]; 6.39% in experiment [4]; 12.4% in experiment [5]; 6.39% in experiment [6]. For the same compound, in experiment [7], the inhibition amounted to 17.1%.
Regarding `c1ccc(Cc2nc3ccc(Nc4ncnc5ccccc45)cc3[nH]2)cc1`, the inhibition is 8.44% in experiment [1]; -1.86% in experiment [2]; 1.52% in experiment [3]; 0.2% in experiment [4]; 4.18% in experiment [5]; 3.52% in experiment [6]. Also, in experiment [7], the inhibition amounted to 9.17%.

Source of the values: ChEMBL document CHEMBL1961873, “Compounds: GSK PKIS; Assays: Nanosyn kinase panel” (2012).
